Results taken from PubChem BioAssay.
Records with an inconclusive call do not appear. Active and inactive are the calls of the source.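 How the source made its calls, unless noted: active means GFP response, as percent of the DMSO control, above the screen-wide mean plus 3 SD, about 139; inconclusive means no response measured because the compound's own fluorescence interfered; inactive means the rest.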

Tests used:
[1] = rapamycin-like changes in RPL19A-GFP expression – cell-based, S. cerevisiae, multiplex flow cytometry, primary screen (AID 1862; in the data active means percent of DMSO control GFP below about 86%;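 further: lower values mimic rapamycin by blocking the RPL19A rise seen in DMSO cells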); settings: S. cerevisiae RPL19A-GFP strain, flow cytometry fluorescence, 3 h; at 10 µM; stronger effect = lower value
[2] = TOR pathway GLN3 branch reporter MEP2-GFP changes – S. cerevisiae, multiplex flow cytometry, primary screen (AID 1867);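 further: median GFP channel fluorescence of barcode-gated MEP2-GFP cells measured by flow cytometry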; settings: S. cerevisiae MEP2-GFP strain, 3 h, at 10 µM, stronger effect = higher value, 100% means same as DMSO wells
[3] = TOR pathway RTG branch CIT2 reporter changes – S. cerevisiae, GFP fusion, multiplex flow cytometry, primary screen (AID 1870;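 active means percent response above a set limit, the screen-wide mean plus 3 SD, cut at about 130% in these data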;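 further: barcoded CIT2-GFP strain pooled with four other GFP strains with rapamycin as positive control; median GFP fluorescence per well over plate mean of DMSO wells so 100% = DMSO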); settings: S. cerevisiae CIT2-GFP expression, 3 h, at 10 µM, stronger effect = higher value
[4] = TOR pathway LAP4-GFP level changes – S. cerevisiae, multiplex flow cytometry, primary screen (AID 1873;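 active means GFP signal, as percent of the solvent control, above the screen mean plus 3 SD, about 149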); settings: S. cerevisiae LAP4-GFP expression, 3 h, at 10 µM, stronger effect = higher value
[5] = yeast AGP1-GFP level changes, GLN3 branch – cell-based, multiplex flow cytometry, S. cerevisiae, primary screen (AID 1887;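 active means GFP signal above the screen-wide mean plus 3 SD, that is over about 124.5% of the solvent control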;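 further: AGP1-GFP fusion strain of S. cerevisiae within a five-strain barcoded multiplex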); settings: 3 h, at 10 µM, stronger effect = higher value
[6] = reduced mouse 2C T cell binding to pMHC/ICAM-1 vesicles – MLPCN validation set, flow cytometry, LFA-1/ICAM-1 modulator project, pilot screen (AID 2523;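 active means response below a set limit, under 55% cells CD8-positive and vesicle-bound, and CD8 cells' 90th-percentile brightness under 279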;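 on vesicle binding response: mean PE anti-B7-1 fluorescence of CD8+ cells relative to row control; 100% = QL9-loaded vesicles with DMSO vehicle in the same plate row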); settings: 2C mouse CD8+ T cells, at 7 µM, stronger effect = lower value; double positive events: measured here: CD8+/vesicle+ event percentage
[7] = target: Integrin beta-1 (Homo sapiens) + Integrin alpha-4 (Homo sapiens) (UniProt P13612+P05556); assay: alpha4beta1 integrin LIBS antibody binding reduction – U937 cells, HUTS-21 mAb, flow cytometry, validation set, VLA-4 allosteric modulator project, pilot screen (AID 2674;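 active means inhibition above 50%, about 3 SD of the validation set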;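 further: antibody binding induced by the VLA-4 ligand LDV present at three times its Kd; 0% = LDV ligand with antibody and no compound and 100% = antibody without LDV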); settings: HUTS-21 LIBS mAb binding, at 6.7 µM, stronger effect = higher value, binding induced by LDV ligand
Sequence of Integrin beta-1 (Homo sapiens) + Integrin alpha-4 (Homo sapiens) (P05556 whole entry, looked up): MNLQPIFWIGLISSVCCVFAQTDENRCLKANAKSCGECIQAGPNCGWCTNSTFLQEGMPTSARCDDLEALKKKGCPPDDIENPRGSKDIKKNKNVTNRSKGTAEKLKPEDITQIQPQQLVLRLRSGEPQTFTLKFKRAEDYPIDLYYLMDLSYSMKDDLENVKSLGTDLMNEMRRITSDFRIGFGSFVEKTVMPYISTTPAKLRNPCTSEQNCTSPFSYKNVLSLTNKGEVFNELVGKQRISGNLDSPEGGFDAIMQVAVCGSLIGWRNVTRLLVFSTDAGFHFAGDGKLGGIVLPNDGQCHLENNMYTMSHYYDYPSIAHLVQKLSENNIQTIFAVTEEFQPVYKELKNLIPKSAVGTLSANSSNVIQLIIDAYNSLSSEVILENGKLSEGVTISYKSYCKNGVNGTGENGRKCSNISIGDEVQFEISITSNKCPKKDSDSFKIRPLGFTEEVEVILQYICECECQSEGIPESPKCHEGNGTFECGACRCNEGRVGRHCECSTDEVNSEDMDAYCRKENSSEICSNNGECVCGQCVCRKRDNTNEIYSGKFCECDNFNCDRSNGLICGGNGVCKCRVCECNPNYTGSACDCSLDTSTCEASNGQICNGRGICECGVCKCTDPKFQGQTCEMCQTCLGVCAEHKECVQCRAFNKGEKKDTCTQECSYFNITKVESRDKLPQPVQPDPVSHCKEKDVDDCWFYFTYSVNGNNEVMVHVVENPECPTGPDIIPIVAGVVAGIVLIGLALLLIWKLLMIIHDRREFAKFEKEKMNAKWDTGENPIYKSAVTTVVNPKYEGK
Sequence of Integrin beta-1 (Homo sapiens) + Integrin alpha-4 (Homo sapiens) (P13612 whole entry, looked up): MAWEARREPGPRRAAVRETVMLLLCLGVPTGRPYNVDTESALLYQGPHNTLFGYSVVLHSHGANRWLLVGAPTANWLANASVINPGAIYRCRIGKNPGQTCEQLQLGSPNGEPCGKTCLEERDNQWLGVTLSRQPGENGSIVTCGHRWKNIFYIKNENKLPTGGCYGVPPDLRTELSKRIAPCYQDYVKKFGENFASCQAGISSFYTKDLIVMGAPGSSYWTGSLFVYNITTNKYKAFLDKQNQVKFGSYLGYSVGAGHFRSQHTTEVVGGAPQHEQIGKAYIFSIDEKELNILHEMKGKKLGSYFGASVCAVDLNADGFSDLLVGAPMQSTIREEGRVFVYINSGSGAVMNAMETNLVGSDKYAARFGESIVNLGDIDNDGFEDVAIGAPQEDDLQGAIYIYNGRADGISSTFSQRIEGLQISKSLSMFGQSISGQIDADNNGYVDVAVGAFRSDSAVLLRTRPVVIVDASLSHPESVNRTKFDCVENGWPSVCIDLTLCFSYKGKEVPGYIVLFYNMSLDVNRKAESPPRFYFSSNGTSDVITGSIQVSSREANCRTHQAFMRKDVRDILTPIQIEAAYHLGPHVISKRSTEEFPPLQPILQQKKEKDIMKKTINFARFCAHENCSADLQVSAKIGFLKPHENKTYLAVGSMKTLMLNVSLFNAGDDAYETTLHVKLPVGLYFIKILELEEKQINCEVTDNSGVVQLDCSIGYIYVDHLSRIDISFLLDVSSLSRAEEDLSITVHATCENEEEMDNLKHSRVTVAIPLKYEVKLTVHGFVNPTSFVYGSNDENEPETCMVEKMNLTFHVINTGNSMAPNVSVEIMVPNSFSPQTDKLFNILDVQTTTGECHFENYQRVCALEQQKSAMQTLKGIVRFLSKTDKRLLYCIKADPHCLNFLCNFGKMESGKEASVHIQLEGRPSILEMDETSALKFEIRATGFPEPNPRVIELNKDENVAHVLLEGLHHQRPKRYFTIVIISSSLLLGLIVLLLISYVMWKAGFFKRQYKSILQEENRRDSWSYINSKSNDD

[8] = calorie-restriction mimetic ROS inhibitors, yeast – validation compound set, pilot screen (AID 2706;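 active means superoxide response below 65% of plate, a cut near 3 SD across the whole screen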;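 further: yeast exposed to compound for one week at 30 degrees C before staining; 100% = mean of all compound wells on the same plate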); settings: S. cerevisiae aging, superoxide DHE fluorescence; at 10 µM; stronger effect = lower value
[9] = target: Beta-adrenergic receptor kinase 1 (Homo sapiens) (UniProt P25098); assay: GRK2 binders displacing RNA aptamer, biochemical, validation, human GRK2, bead flow cytometry (AID 488806;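 active means aptamer binding inhibition above 30%, about 3 SD of noise from non-fluorescent compounds; inactive means inhibition at or below 30%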); settings: bead-bound GRK2, FAM-aptamer displacement, at 10 µM, stronger effect = higher value
Sequence of Beta-adrenergic receptor kinase 1 (Homo sapiens) (P25098 whole entry, looked up): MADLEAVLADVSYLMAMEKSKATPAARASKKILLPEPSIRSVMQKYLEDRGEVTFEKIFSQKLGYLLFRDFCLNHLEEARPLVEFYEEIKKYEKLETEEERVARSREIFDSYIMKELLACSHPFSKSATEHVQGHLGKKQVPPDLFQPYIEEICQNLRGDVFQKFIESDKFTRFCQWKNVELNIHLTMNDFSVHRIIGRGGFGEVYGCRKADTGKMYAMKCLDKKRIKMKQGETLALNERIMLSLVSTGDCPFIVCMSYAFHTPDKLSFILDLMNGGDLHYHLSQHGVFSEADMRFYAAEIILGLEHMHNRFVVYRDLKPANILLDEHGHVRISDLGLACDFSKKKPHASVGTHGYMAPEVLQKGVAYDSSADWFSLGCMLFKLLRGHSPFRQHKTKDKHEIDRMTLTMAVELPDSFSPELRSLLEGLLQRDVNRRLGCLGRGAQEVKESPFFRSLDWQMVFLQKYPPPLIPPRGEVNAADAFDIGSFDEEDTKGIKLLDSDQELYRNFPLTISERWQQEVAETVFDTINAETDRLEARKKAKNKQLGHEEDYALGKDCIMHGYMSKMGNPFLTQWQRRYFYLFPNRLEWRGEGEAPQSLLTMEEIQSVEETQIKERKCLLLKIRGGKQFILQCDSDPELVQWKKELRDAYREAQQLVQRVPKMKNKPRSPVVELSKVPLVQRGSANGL

[10] = target: Beta-2 adrenergic receptor (Homo sapiens) (UniProt P07550); assay: agonist-induced loss of surface beta2AR – cell-based, FAP fluorogen, flow cytometry, validation set, pilot screen (AID 504459;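 active means percent response above 42, roughly 3 SD of non-fluorescent test compounds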;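 further: agonist-driven loss of surface beta2AR via internalization measured by FAP dye flow cytometry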); settings: Am2.2-beta2AR cells, at 10 µM, stronger effect = higher value
Sequence of Beta-2 adrenergic receptor (Homo sapiens) (P07550 whole entry, looked up): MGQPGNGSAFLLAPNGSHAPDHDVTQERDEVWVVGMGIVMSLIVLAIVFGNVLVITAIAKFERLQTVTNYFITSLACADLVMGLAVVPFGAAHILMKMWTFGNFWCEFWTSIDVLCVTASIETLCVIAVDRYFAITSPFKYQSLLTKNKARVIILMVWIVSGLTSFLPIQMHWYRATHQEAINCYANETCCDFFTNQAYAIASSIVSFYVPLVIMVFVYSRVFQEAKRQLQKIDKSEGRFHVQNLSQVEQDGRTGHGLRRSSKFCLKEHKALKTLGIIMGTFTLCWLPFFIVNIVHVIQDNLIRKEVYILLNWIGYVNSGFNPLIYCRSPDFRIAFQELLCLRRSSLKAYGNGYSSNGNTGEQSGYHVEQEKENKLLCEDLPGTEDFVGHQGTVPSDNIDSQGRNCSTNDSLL

[11] = target: AP-2 complex subunit beta (Homo sapiens) (UniProt P63010); assay: beta-arrestin/AP2 interaction blockers – biochemical, validation set, GST-AP2 beads, flow cytometry, pilot screen (AID 504541;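 active means inhibition above 54%, about 3 SD of non-fluorescent compounds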;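 further: AP2 carries R879A mutation and is captured from E. coli lysate; bead-bound FITC arrestin peptide fluorescence measuring arrestin peptide binding to AP2; 0% = DMSO wells and 100% = excess unlabeled arrestin peptide control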); settings: FITC arrestin peptide, at 10 µM, stronger effect = higher value, AP2 beta2 appendage fragment, R879A mutant
Sequence of AP-2 complex subunit beta (Homo sapiens) (P63010 whole entry, looked up, the tested form may be a part, one chain of several): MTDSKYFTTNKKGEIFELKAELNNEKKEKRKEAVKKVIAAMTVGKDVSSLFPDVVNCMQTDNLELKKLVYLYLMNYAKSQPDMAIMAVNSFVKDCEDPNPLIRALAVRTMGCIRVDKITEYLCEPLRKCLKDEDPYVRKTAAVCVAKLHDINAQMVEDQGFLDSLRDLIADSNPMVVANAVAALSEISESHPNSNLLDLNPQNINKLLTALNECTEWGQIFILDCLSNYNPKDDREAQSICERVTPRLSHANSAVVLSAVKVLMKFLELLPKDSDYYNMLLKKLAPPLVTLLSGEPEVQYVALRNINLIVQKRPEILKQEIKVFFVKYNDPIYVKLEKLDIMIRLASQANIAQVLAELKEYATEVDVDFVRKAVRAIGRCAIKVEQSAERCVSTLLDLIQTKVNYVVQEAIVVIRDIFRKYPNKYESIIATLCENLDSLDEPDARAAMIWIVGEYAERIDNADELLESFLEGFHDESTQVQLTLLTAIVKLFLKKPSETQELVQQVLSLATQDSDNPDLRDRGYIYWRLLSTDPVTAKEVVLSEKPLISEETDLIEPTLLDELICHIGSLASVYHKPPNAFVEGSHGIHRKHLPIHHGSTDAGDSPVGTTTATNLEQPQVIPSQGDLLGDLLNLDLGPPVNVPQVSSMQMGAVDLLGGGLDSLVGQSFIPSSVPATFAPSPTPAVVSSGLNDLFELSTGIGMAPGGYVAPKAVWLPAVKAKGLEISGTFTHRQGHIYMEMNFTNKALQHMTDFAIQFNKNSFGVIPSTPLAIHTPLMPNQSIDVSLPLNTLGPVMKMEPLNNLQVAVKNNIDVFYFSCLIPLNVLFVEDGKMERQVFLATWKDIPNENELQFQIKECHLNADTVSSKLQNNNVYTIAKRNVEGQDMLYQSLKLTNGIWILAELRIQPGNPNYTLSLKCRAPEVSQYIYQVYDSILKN

[12] = cytosolic pH regulators acting via V-ATPase – S. cerevisiae, pHLuorin, HTS validation (AID 504600; in the data active means response above about 15%;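 further: plate controls were DMSO for no effect and reference compound for full effect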); settings: V-ATPase proton transport, at 10 µM, stronger effect = higher value
[13] = system: anti-desmoglein-3 scFv antibody binding to human DSG3; assay: blockers of pathogenic pemphigus antibody–desmoglein-3 binding – biochemical, validation compound set, bead-based, flow cytometry, pilot screen (AID 588368;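 active means binding below the plate cutoff, the plate median minus 3 SD, with a reading above zero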;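 further: signal is the median channel fluorescence of bead-bound GFP antibody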); settings: Protein G beads, DSG3-Fc, scFv-GFP binding, at 10 µM, stronger effect = lower value
[14] = Nile Red efflux blockade in pump-expressing yeast – validation compound set, multiplex, phenotypic, pilot screen (AID 588506;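 active means efflux inhibition above 0.42, the validation set average plus 4 SD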;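 further: Nile Red retained in cells so higher fluorescence means more efflux inhibition; 0 = negative control wells and 1 = enniatin B 25 µM full block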); settings: S. cerevisiae pump-expressing triplex, Nile Red efflux flow cytometry; at 10 µM; stronger effect = higher value; the pumps come from Candida albicans
[15] = target: ATP-binding cassette sub-family B member 6 (Homo sapiens) (UniProt Q9NP58); assay: blockers of ABCB6-driven porphyrin uptake – K562-ABCB6 cells, flow cytometry, validation set, pilot screen (AID 588550;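 active means inhibition above the screen-wide mean plus 3 SD, about 51%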;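 further: 0% = DMSO wells and 100% = benzethonium chloride 70 µM positive control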); settings: K562-ABCB6 porphyrin accumulation, 1 h, at 10 µM, stronger effect = higher value
Sequence of ATP-binding cassette sub-family B member 6 (Homo sapiens) (Q9NP58 whole entry, looked up): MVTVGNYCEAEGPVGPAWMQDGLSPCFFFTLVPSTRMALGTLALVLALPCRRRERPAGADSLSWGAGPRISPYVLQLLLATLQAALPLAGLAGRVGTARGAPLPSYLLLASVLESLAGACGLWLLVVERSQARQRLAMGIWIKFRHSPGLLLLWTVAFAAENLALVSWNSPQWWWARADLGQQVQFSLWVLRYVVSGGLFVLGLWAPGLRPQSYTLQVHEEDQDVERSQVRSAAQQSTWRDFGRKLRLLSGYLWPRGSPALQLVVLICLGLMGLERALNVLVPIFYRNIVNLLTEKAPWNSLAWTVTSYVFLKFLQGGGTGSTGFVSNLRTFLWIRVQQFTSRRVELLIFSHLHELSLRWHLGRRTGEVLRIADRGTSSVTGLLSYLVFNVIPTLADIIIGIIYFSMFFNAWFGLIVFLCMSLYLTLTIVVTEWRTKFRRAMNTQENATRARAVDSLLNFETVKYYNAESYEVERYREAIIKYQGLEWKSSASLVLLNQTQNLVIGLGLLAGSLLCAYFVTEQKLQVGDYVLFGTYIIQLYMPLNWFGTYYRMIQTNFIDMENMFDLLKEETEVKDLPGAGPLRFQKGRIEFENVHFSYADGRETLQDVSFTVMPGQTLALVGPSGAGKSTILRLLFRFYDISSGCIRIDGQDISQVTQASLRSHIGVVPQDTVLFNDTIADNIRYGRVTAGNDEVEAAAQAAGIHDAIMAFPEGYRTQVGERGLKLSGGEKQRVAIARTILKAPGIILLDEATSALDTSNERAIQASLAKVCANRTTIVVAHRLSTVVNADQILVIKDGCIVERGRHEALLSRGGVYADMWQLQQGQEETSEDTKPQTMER

[16] = AML differentiation inducers, ER-HoxA9 marrow cells – cell-based, GFP/MAC1 double positive, flow cytometry, validation set, primary screen (AID 588685;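 active means differentiation response of at least 50%, scaled between solvent and reference control, from cells with both markers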;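 further: compound exposure lasts four days before antibody staining and flow analysis; 0% = DMSO wells and 100% = 5 µM fulvestrant positive control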); settings: stronger effect = higher value, normalized: vehicle 0, fulvestrant 100

Compound | percent of DMSO control GFP [1] | GFP response vs DMSO [2] | percent response of DMSO control [3] | GFP response vs DMSO [4] | GFP response, % of DMSO [5] | double positive events [6] [%] | vesicle binding response [6] | inhibition [7] | superoxide response (% of plate) [8] | aptamer binding inhibition [9] | response [10] | inhibition [11] | response [12] | binding (% of control) [13] | efflux inhibition (fraction of control) [14] | inhibition [15] | differentiation response [16]
Cc1ccc2c(c1)c(C)cc(=O)n2CCC(=O)O | 101% (inactive) | 102% (inactive) | 98.6% (inactive) | 116% (inactive) | 102% (inactive) | 61.6 | 210% (inactive) | 13.2% (inactive) | 97.2% (inactive) | 17% (inactive) | 4.73% (inactive) | 11.3% (inactive) | 1.4% (inactive) | 101% (inactive) | -0.24 (inactive) | 3% (inactive) | -20% (inactive)
COc1ccc2c(c1)[N+](C)(C)C(C)(C)C=C2C | 105% (inactive) | 96.2% (inactive) | 111% (inactive) | 90.1% (inactive) | 99.9% (inactive) | 70.1 | 953% (inactive) | 15.1% (inactive) | 103% (inactive) | 2% (inactive) | -8.39% (inactive) | -11.1% (inactive) | -1.92% (inactive) | 95.6% (inactive) | -0.04 (inactive) | 5% (inactive) | 12.9% (inactive)
COc1ccccc1/C=C/C(=O)OCCN1CCOCC1 | 99.8% (inactive) | 119% (inactive) | 114% (inactive) | 79.8% (inactive) | 103% (inactive) | 56.7 | 229% (inactive) | -8.09% (inactive) | 126% (inactive) | -4% (inactive) | -13.3% (inactive) | 0.96% (inactive) | -0.97% (inactive) | 106% (inactive) | 0.27 (inactive) | -9% (inactive) | -4.91% (inactive)
CCc1cc2c(=O)c(-c3nc(C)cs3)coc2cc1OC(C)C(=O)NCCO (stereo not drawn) | 90.2% (inactive) | 129% (inactive) | 107% (inactive) | 86.4% (inactive) | 92.4% (inactive) | 62.3 | 143% (inactive) | 9.37% (inactive) | 95.6% (inactive) | 3% (inactive) | 8.19% (inactive) | -0.76% (inactive) | -0.12% (inactive) | 101% (inactive) | -0.2 (inactive) | 10% (inactive) | -4.09% (inactive)
CC1(C)Oc2ccc(C#N)cc2[C@@H](N2CCCC2=O)[C@@H]1O | 97.9% (inactive) | 115% (inactive) | 116% (inactive) | 78.7% (inactive) | 99.1% (inactive) | 63 | 180% (inactive) | 2.58% (inactive) | 93% (inactive) | -1% (inactive) | -6.3% (inactive) | 1.01% (inactive) | 0.27% (inactive) | 100% (inactive) | -0.09 (inactive) | 6% (inactive) | 0% (inactive)
O=C(NC(=S)Nc1ccc2c(c1)OCCO2)c1ccccc1F | 103% (inactive) | 108% (inactive) | 101% (inactive) | 93% (inactive) | 97.7% (inactive) | 61.5 | 2360% (inactive) | 1.12% (inactive) | 109% (inactive) | 2% (inactive) | 5.42% (inactive) | 7.78% (inactive) | 1.01% (inactive) | 98.5% (inactive) | -0.12 (inactive) | 9% (inactive) | 0% (inactive)
c1cc(-c2ccncc2)ccn1 | 99.7% (inactive) | 95.2% (inactive) | 106% (inactive) | 108% (inactive) | 105% (inactive) | 58.3 | 239% (inactive) | 0.94% (inactive) | 117% (inactive) | 4% (inactive) | 8.34% (inactive) | 23.8% (inactive) | -5.09% (inactive) | 101% (inactive) | -0.28 (inactive) | 4% (inactive) | 79.2% (active)
CN(C)C(=O)CCCCCCCCC(=O)N(C)C | 90.6% (inactive) | 146% (active) | 107% (inactive) | 79.2% (inactive) | 93.3% (inactive) | 64.1 | 194% (inactive) | 7.43% (inactive) | 81.8% (inactive) | 5% (inactive) | 3.92% (inactive) | 12.9% (inactive) | -5.22% (inactive) | 101% (inactive) | 0.16 (inactive) | 6% (inactive) | 1.64% (inactive)
COc1cc2cc(C)nc(Cc3cccc4ccccc34)c2cc1OC | 102% (inactive) | 105% (inactive) | 98.2% (inactive) | 82.3% (inactive) | 97.7% (inactive) | 59.9 | 204% (inactive) | 1.12% (inactive) | 95.6% (inactive) | 3% (inactive) | 9.84% (inactive) | 8.39% (inactive) | -0.08% (inactive) | 101% (inactive) | 0.04 (inactive) | -9% (inactive) | 4.21% (inactive)
O=C(CN1CC[n+]2c(-c3cccs3)csc21)c1ccc(Br)cc1 | 103% (inactive) | 104% (inactive) | 108% (inactive) | 103% (inactive) | 107% (inactive) | 64 | 142% (inactive) | 1.59% (inactive) | 96.7% (inactive) | 0% (inactive) | 10.7% (inactive) | 14.7% (inactive) | 1.44% (inactive) | 99% (inactive) | -0.085 (inactive) | -9% (inactive) | -7.5% (inactive)
CC(=O)OC(CC(=O)O)C[N+](C)(C)C (stereo not drawn) | 100% (inactive) | 103% (inactive) | 95.4% (inactive) | 92.7% (inactive) | 97.6% (inactive) | 65 | 243% (inactive) | -17.1% (inactive) | 103% (inactive) | 2% (inactive) | -0.16% (inactive) | 14.1% (inactive) | -2.66% (inactive) | 97.1% (inactive) | 0.02 (inactive) | 10% (inactive) | -8.55% (inactive)
Cc1ccccc1C(=O)Oc1ccc(Sc2ccc(O)cc2)cc1 | 103% (inactive) | 99.3% (inactive) | 100% (inactive) | 113% (inactive) | 100% (inactive) | 62.4 | 255% (inactive) | 0.58% (inactive) | 94.1% (inactive) | 0% (inactive) | -4.72% (inactive) | -5.67% (inactive) | 1.54% (inactive) | 97.6% (inactive) | 0.02 (inactive) | -7% (inactive) | -1.71% (inactive)
COc1ccc(-c2coc3c(CN4CCOCC4)c(O)ccc3c2=O)cc1 | 105% (inactive) | 99.7% (inactive) | 109% (inactive) | 93.7% (inactive) | 105% (inactive) | 57.5 | 118% (inactive) | -5.11% (inactive) | 103% (inactive) | -6% (inactive) | -34.4% (inactive) | 55.9% (active) | -2.03% (inactive) | 103% (inactive) | 0.31 (inactive) | -5% (inactive) | -3.11% (inactive)
NC(=O)c1cccnc1 | 86.7% (inactive) | 121% (inactive) | 110% (inactive) | 79.8% (inactive) | 98.7% (inactive) | 45 | 242% (inactive) | 7.43% (inactive) | 111% (inactive) | 3% (inactive) | 8.79% (inactive) | -4.05% (inactive) | 1.76% (inactive) | 99.8% (inactive) | -0.28 (inactive) | 9% (inactive) | -1.64% (inactive)
CCOC(=O)c1cc2c(nc1N)CC(C)(CC)OC2 (stereo not drawn) | 101% (inactive) | 109% (inactive) | 91% (inactive) | 127% (inactive) | 100% (inactive) | 61.3 | 170% (inactive) | 9.13% (inactive) | 97.3% (inactive) | -1% (inactive) | -13.4% (inactive) | 38.2% (inactive) | -3.65% (inactive) | 105% (inactive) | -0.24 (inactive) | 3% (inactive) | 60% (active)
COc1ccc2cc(C(=O)OC(C)C)sc(=O)c2c1OC | 106% (inactive) | 98.6% (inactive) | 95.1% (inactive) | 121% (inactive) | 106% (inactive) | 61.9 | 220% (inactive) | 3.99% (inactive) | 112% (inactive) | 0% (inactive) | -12.6% (inactive) | -1.55% (inactive) | -19.1% (inactive) | 85.1% (inactive) | 0 (inactive) | 4% (inactive) | 11.8% (inactive)
Cc1cccc2c1CC(C)(C)N/C2=C\C(N)=O | 98.7% (inactive) | 102% (inactive) | 91.8% (inactive) | 103% (inactive) | 104% (inactive) | 63.7 | 148% (inactive) | -217% (inactive) | 99% (inactive) | 0% (inactive) | -10.2% (inactive) | 10.1% (inactive) | -3.68% (inactive) | 113% (inactive) | 0.04 (inactive) | -25% (inactive) | -12.9% (inactive)
O=C(/C=C/c1ccc2c(c1)OCO2)NCc1ccc(F)cc1 | 101% (inactive) | 106% (inactive) | 95.4% (inactive) | 108% (inactive) | 99.7% (inactive) | 60.1 | 130% (inactive) | -3.57% (inactive) | 108% (inactive) | 2% (inactive) | -3.87% (inactive) | 55.2% (active) | -3% (inactive) | 98.4% (inactive) | 0.08 (inactive) | 2% (inactive) | 15.9% (inactive)
Cc1c(OCC(F)(F)F)ccnc1CS(=O)c1nc2ccccc2[nH]1 (stereo not drawn) | 95.1% (inactive) | 101% (inactive) | 97% (inactive) | 119% (inactive) | 118% (inactive) | 58.8 | 153% (inactive) | -64.1% (inactive) | 111% (inactive) | 1% (inactive) | 24.6% (inactive) | -4.09% (inactive) | -4.18% (inactive) | 106% (inactive) | 0.04 (inactive) | -6% (inactive) | -4% (inactive)
